In PubChem BioAssay (NCI):
This is part of a sample that, as a whole, favours compounds with a hit. Of some 83,000 tested, about 20% had one in any assay.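 Growth was measured after 48 h exposure to one concentration of compound in 96-well plates. Values under 10 count as active.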 A number with no mark means an inactive call. Calls of active or inactive are those of the source.

Tested on: SN12C renal
Assay: NCI-60 one-dose screen, 48 h (100 = growth as untreated, 0 = no growth, -100 = all killed)
Settings: 10 µM unless noted
Experimental: Growth inhibition of the SN12C human tumor cell line is measured as a screen for anti-cancer activity. Cells are grown in 96 well plates and exposed to the test compound for 48 hours. Compounds are tested at a single concentration, which is 10^-5 M for most compounds. The reported endpoint is percent growth (GI% or GIPRCNT), where numbers from 0 - 100% represent growth inhibition, and numbers from -100% - 0 represent cell death. For example, a value of 40 represents 60% growth inhibition. A value of 0 means no net growth occurred over the course of the experiment. A value of -40 indicates 40% of cells at the beginning of the experiment died by the end of the experiment. A value of -100 means all cells are dead at the end of the experiment.
NCI-60 Human Tumor Cell Lines Screen was performed using the standard one-dose NCI protocol, which is described in more detail at https://dtp.cancer.gov/discovery_development/nci-60/default.htm.
Compounds with GIPRCNT values below 10 were considered active. Activity score was based on GIPRCNT using the following formula: […]
Score is 0 for GIPRCNT values of 100 or above, 50 for GIPRCNT values of 0, and 100 for GIPRCNT values of -100.

Compound	growth
C/C(CC(C)(C)N1CC1)=N\NC(=O)Nc1cccc2ccccc12	63.3%
CCCC[C@H](NC(=O)[C@H]1CCCN1C)C(=O)N(C)[C@H](C[C@@H](OC(C)=O)c1nc(C(=O)N[C@@H](Cc2ccccc2)C[C@H](C)C(=O)OCC)cs1)C(C)C	23.6%
CNC(=O)Oc1ccc(C(C)(C)C)cc1OC(=O)NC	95.2%
C[C@]12CC[C@@H]3c4ccc(Oc5nc(N6CC6)nc(N6CC6)n5)cc4CC[C@H]3[C@@H]1CCC2=O	21.5%
Cc1c(C)c([N+](=O)[O-])c(C)c(C)c1[N+](=O)[O-]	111%
C[C@]12CCc3sc(NCCc4ccccc4)nc3C1=CC[C@@H]1[C@@H]2CC[C@]2(C)C(=O)CC[C@@H]12	68.5%
Nc1c(F)cc(-c2nc3cc(F)ccc3[se]2)cc1F	85.9%
CC(=O)[O][Hg][c]1c(N)c(C)cc(C)c1F	5.86% (active)
Cc1cc(-c2nc3cc(F)ccc3[se]2)cc(F)c1N	95.5%
CC(=O)OC1CCC2C3CCC4=C/C(=N/OC(=O)c5ccc(N(CCCl)CCCl)cc5)CCC4(C)C3CC(C)C12 (stereo not given)	72.6%
CCCC[C@H](NC(=O)[C@H]1CCCCN1C)C(=O)N(C)[C@H](C[C@@H](OC(C)=O)c1nc(C(=O)N[C@@H](Cc2ccccc2)C[C@H](C)C(=O)OCC)cs1)C(C)C	23.9%
COC(=O)[C@@H](C)C[C@H](Cc1ccccc1)NC(=O)c1nc([C@@H](C[C@H](C(C)C)N(C)C(=O)[C@@H](NC(=O)[C@H]2CCCCN2C)C(C)C)OC(C)=O)sc1C(C)C	10.8%
CCn1nccc1NC(=O)C(=O)c1cn(Cc2ccc(F)cc2)c2cccc(OC)c12	86.9%
O=C([O][Hg][CH2]C1COCC([CH2][Hg][O]C(=O)c2ccccc2)O1)c1ccccc1 (stereo not given)	56.8%
CC12CCC3C(CCC4Cc5[nH]c6ccccc6c5CC43C)C1CCC2O (stereo not given)	42.8%
C[C@@H]1CCC2[C@@H](C)[C@H](OC(=O)CCC(=O)NCCNC(=O)Cc3cc(=O)oc4cc(N(C)C)ccc34)O[C@@H]3O[C@]4(C)CC[C@@H]1C23OO4 (stereo not given in full)	32.2%
c1ccc(CSC(c2ccccc2)c2ccccc2)cc1	101%
CC[CH2][Sn]([Cl])([Cl])[CH2]CC	74.5%
Cc1c(NS(=O)(=O)c2ccccc2)ccc([N+](=O)[O-])c1Cl	58.6%
Oc1c(O)c(Cl)c(Cl)c(Cl)c1Cl	31.6%

Compound	growth
O=C1OCCC1Br (stereo not given)	103%
COc1ccc2c(c1)c(-c1nc(-c3c[nH]c4ncccc34)cs1)cn2CCCCN1CCCCC1	-75.2% (active)
OCc1ccc2c(c1)OCO2	101%
CCC[CH2][Sn]([CH2]CCC)([CH2]CCC)[O]c1ccc(Cl)cc1Cl	-69% (active)
O=C1C(=Cc2cn(Cc3ccccc3)c3ccccc23)C(=O)N(Cc2ccccc2)C(=O)N1Cc1ccccc1	101%
CC1(C)[C@H](O)[C@H](F)C[C@@]2(C)Oc3ccc(C(=O)Nc4ccc5c(c4)NC(=O)C54CCN(CCCCC#N)CC4)cc3C[C@H]12	69.9%
CC(C)(C)C(=O)OCOP(=O)(OCOC(=O)C(C)(C)C)C1CCCN(O)C1=O (stereo not given)	2.67% (active)
CC[C@H](C)[C@H](NC(=O)c1nccn1C)C(=O)N(C)[C@H](C[C@@H](OC(C)=O)c1nc(C(=O)N[C@@H](Cc2ccccc2)C[C@H](C)C(=O)OC)cs1)C(C)C	40.2%
NC1CC2CCCCC2CC1(O)c1ccccc1 (stereo not given)	101%
COC(=O)C12CC(NC(=O)c3csc([C@@H](C[C@H](C(C)C)N(C)C(=O)[C@@H](NC(=O)[C@H]4CCCCN4C)C(C)C)OC(C)=O)n3)(C1)C2	24.5%
Brc1ccc2c(c1)c(-c1nc(-c3c[nH]c4ncccc34)cs1)cn2CCN1CCCCC1	80%
COC(=O)[C@@H](C)C[C@H](Cc1ccccc1)NC(=O)c1csc([C@@H](C[C@H](C(C)C)N(C)C(=O)C2(NC(=O)[C@H]3CCCCN3C)CCC2)OC(C)=O)n1	29.8%
CO[C@H]1CC[C@@]2(C)C(=CC[C@@H]3[C@@H]2CC[C@]2(C)C(=O)C(=O)C[C@@H]32)C1	95.5%
COc1ccc2c(c1)c(-c1nc(-c3cn(C)c4ncccc34)cs1)cn2CCN1CCOCC1	34.3%
Cn1cc(C=O)c2nccnc21	104%
C/C(=C\c1cc(C(F)(F)F)nn1CCNC(=O)OC(C)(C)C)[C@@H]1C[C@@H]2O[C@]2(C)CCC[C@H](C)[C@H](O)[C@@H](C)C(=O)C(C)(C)[C@@H](O)CC(=O)O1	87%
CC(=O)O[C@H]1C(=O)[C@@]2(C)[C@H]([C@H](OC(=O)c3ccccc3)[C@]3(O)C[C@H](OC(=O)[C@H](OC(=O)OC[C@@H]4COC(C)(C)O4)[C@@H](NC(=O)c4ccccc4)c4ccccc4)C(C)=C1C3(C)C)[C@]1(OC(C)=O)CO[C@@H]1C[C@@H]2O	27%
CN(C)C(=O)Oc1ccc(Br)cc1	106%
O=c1[nH]c2ccc([N+](=O)[O-])cc2c(=O)o1	98.2%
O=C1C2CCC1C(N1CCCC1)CC2 (stereo not given)	100%
